# How the values were obtained:
# Assay type in all cases: functional
# [1] = molecular target: Solute carrier family 2, facilitated glucose transporter member 1 (Homo sapiens) (UniProt P11166); assay: ST_JUDE_LEISH: Cytotoxicity at 2uM final concentration against transgenic Leishmania Mexicana promastigotes LmGLUT1 that are glucose transport deficient and complemented with the human glucose transporter GLUT1. Activity is measured by DNA content using SYBR green in vitro
# [2] = molecular target: Hexose transporter 1 (Plasmodium falciparum) (UniProt O97467); assay: ST_JUDE_LEISH: Cytotoxicity at 2uM final concentration against transgenic Leishmania Mexicana promastigotes LmPfHT that are glucose transport deficient and complemented with the Plasmodium falciparum hexose transporter. Activity is measured by DNA content using SYBR green in vitro
# [3] = molecular target: Glucose transporter (Leishmania mexicana) (UniProt O61059); assay: ST_JUDE_LEISH: Cytotoxicity at 2uM final concentration against transgenic Leishmania Mexicana promastigotes LmGT2 that are glucose transport deficient and complemented with the L. Mexicana glucose transporter 2. Activity is measured by DNA content using SYBR green in vitro
# Chain of Solute carrier family 2, facilitated glucose transporter member 1 (Homo sapiens) (P11166 whole entry): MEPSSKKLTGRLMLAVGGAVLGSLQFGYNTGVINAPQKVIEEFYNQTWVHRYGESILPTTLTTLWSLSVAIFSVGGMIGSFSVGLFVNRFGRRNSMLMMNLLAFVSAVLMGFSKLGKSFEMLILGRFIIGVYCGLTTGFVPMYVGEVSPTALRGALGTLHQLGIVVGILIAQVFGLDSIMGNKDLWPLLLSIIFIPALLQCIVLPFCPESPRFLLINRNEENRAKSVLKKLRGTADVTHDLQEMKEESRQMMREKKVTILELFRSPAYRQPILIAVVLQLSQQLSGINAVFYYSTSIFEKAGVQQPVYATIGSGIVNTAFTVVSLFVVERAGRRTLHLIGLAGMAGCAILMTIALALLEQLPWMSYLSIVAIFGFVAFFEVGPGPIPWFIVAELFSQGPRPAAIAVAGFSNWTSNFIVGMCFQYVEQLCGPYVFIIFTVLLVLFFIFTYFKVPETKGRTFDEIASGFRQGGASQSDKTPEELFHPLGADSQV
SMILES,inhibition [1] [%],inhibition [2] [%],inhibition [3] [%]
CCCc1ccccc1OCC(O)CN(C1CCCC1)C1CCCC1 (configuration not stated),6.36,6.68,5.96
O=c1c2ccc(Sc3ccccn3)cc2n(-c2ccccc2)c2cc(Sc3ccccn3)ccc12,1.05,0.77,2.64
N#Cc1ccc(N2CCN(Cc3cccc(-c4ccc(-c5nc6cc(C(F)(F)F)ccc6[nH]5)cc4)c3)CC2)nc1,4.01,6.49,0.17
CCn1c2ccccc2c2cc(C=NN=c3cc(C)[nH]c4ccccc34)ccc21,4.76,6,0.19
O=C(c1ccccc1)N1CCC(CN2CCOC(c3ccccc3)(c3ccccc3)C2)CC1,3.71,3.92,2.8
CCOc1ccc2nc3cc(N)ccc3c(N)c2c1,1.58,3.26,1.19
Cc1ccc(NCC(=O)Nc2ccc(F)c(Cl)c2)cc1S(=O)(=O)N1CCOCC1,2.54,1.86,0.32
C=CC[C@H](C[C@H](O)[C@H](Cc1ccccc1)NC(=O)c1ccc(-c2cccnn2)cc1)C(=O)NC1CCCCC1,-1.55,-0.85,-1.31
c1ccc(COc2ccc(Nc3ncnc4cnc(-c5ccc(CNc6cccnc6)o5)cc34)cc2)cc1,3.94,3.46,0.83
CCCCCN1CCCC1CNS(=O)(=O)c1ccc(C(=O)Nc2ccc(C(F)(F)F)cc2)cc1 (configuration not stated),4.05,3.41,1.09
Cc1cc(N(C)C)nc(Nc2ccc(NC(=O)c3ccccc3Cl)cc2)n1,-1.66,5.72,-4.81
OC(CNc1ccnc(Nc2ccc(Cl)cc2)n1)c1ccc(C(F)(F)F)cc1 (configuration not stated),4.91,4.91,2.64
Cc1cc(C)cc(NC(=S)NCCCCN2CCN(c3cccc(Cl)c3)CC2)c1,-0.5,-1.31,-4.65
COc1ccc(C(=O)N2CCC3(CC2)C(=O)N(CC(=O)NCC2CCCCC2)CN3c2ccccc2)c(OC)c1,5.13,7.03,3.99
Cc1ccc(Nc2ccnc(Nc3ccc4c(c3)CS(=O)(=O)C4)n2)cc1O,2.49,3.19,4.14
COc1ccccc1C(=O)Nc1ccc(Nc2nc(C)cc(N3CCOCC3)n2)cc1,4.83,4.3,5.97
N#Cc1ccc(N[C@@H](CC2CCCCC2)C(=O)NCc2cc(Cl)cc(Cl)c2)c2ccccc12,2.42,5.09,4.82

SMILES,inhibition [1] [%],inhibition [2] [%],inhibition [3] [%]
O=C(Nc1ccc([N+](=O)[O-])cc1)Nc1cc(OCC(F)(F)F)cc(OCC(F)(F)F)c1,4.64,5.79,4.56
CC(Oc1ccc(Cl)cc1)C(=O)Nc1cc(C(F)(F)F)ccc1N1CCOCC1 (configuration not stated),8.02,10.4,6.86
CCc1ccc(NC(=O)c2ccc(CN3CCCN(Cc4cccc(O)c4)CC3)cc2)cc1,-0.63,-1.78,2.57
Cc1nc(C)c(-c2ccc(Cl)cc2)c(O)c1I,4.26,2.05,2.3
O=C(/C=C/c1ccc(Cl)c(Cl)c1)N1CCC(CN2CCC(c3nc4ccccc4n3CCCO)CC2)CC1,4.72,4.22,5.85
CC(=O)c1ccccc1OCCSc1nnc(Cc2cccs2)n1C1CCCCC1,1.7,2.09,1.75
NCCCNc1nc(Nc2ccc(C(F)(F)F)cc2F)c2c(=O)[nH]ccc2n1,3.4,3.63,0.74
O=C(NCCCN1CCOCC1)c1ccc(-c2cccc(NC(=O)c3ccc(Cl)c(Cl)c3)c2)cc1,2.04,1.79,-0.88
CC(C)COc1ccc(Cl)cc1Cc1nc(-c2nc3cccc(CN4CCN(C)CC4)c3[nH]2)cs1,0.6,0.77,0.67
S=c1nc(-c2ccccc2)n2ccsc2n1,1.86,2,2.44
c1cc(CN2CCN(CCN3CCOCC3)CC2)cc(-c2csc(-c3nc4ccccc4[nH]3)c2)c1,5.51,5.16,4.63
CC(=O)Nc1ccc(CN2CCC(NC(=O)c3ccc(-c4cccc(OC(C)C)c4)s3)CC2)cc1,6.04,2.62,7.43
Fc1cccc(CNc2ncc(-c3ccsc3)c(-c3nccs3)n2)c1,1.64,1.96,2
Cc1ccccc1C1CCN(C2CCC(NC(=O)/C=C/c3ccc4c(c3)OC(F)(F)O4)CC2)CC1 (configuration not stated),0.14,5.21,2.92
Fc1ccc(CN2CCN(c3ncnc4cc(-c5ccccc5)sc34)CC2)cc1,-1.67,-1.81,-1.83
Cc1ccccc1C(O)CNc1ccnc(Nc2cccc(C#N)c2)n1 (configuration not stated),3.5,4.38,0.24
NC1=NC(Cc2ccccc2)N(c2ccc(Cl)cc2)C(N)=N1 (configuration not stated),8.89,6.99,5.89
